The record followed here is PubChem BioAssay AID624377 (The Scripps Research Institute Molecular Screening Center, 2012).

Structures are written as SMILES. About 680 (0.19%) of roughly 360,000 compounds were called active. Only a selection was taken, and actives are over-represented in it overall. Values without a mark were called inactive. Cut-off read from the data, not from the text of the source: active = inhibition above about 25%; inactive = the rest.

In the assay the target is Arf-GAP with SH3 domain, ANK repeat and PH domain-containing protein 1 (Homo sapiens) (UniProt Q9ULH1). In words: blockers of ASAP1-stimulated ARF1 GTP hydrolysis – biochemical, fluorescence polarization, primary screen (AID 624377).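 Note: 0% = vehicle with enzyme and substrate and 100% = no enzyme.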 Conditions: GDP FP detection, at 16.5 µM, hits give high values. In general terms: Fluorescence polarisation rises when a labelled molecule tumbles more slowly, as on binding a larger partner.
Arf-GAP with SH3 domain, ANK repeat and PH domain-containing protein 1 (Homo sapiens), sequence (Q9ULH1 325-724 limits assumed): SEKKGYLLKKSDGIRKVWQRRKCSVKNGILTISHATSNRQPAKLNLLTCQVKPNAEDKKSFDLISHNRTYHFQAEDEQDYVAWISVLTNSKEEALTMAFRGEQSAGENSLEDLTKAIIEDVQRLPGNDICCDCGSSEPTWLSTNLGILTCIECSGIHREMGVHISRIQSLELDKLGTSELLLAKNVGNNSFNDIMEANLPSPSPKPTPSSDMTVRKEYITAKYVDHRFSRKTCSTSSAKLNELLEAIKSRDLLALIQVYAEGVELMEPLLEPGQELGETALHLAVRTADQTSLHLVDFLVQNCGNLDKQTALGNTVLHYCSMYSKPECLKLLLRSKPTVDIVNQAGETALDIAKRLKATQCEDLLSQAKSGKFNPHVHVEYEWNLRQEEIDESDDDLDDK
As usually defined, the inhibition is the relative decrease from the control value, in per cent. With `CN(C)C(=O)N1CCN(C(=O)[C@@H](Cc2ccccc2)NC(=O)[C@H]2O[C@@H](n3ccc(N)nc3=O)[C@H](O)[C@@H]2O)CC1`, the inhibition is -4.92%. In the case of `Cc1ccc(N)cc1CN1CCN(c2ncc(Cc3ccccc3)cn2)CC1`, the inhibition is 12%. Under `COc1cc(/C=N/Nc2nn3cnnc3c3ccccc23)cc(OC)c1OC` stands 27.1% (active); under `CC(=O)C1=C(C)N(Cc2ccc(Cl)cc2)C(=S)NC1c1ccc(F)cc1` (stereo not given), -0.95%; under `CCOC(=O)C1=C(C(=O)OCC)C2N(Cc3ccc(C#N)cc3)c3ccccc3[C@@]23C[C@@H](C(=O)OC)N(S(=O)(=O)c2ccc(F)cc2)C3=N1` (stereo not given in full), 12.3%. The value for `COC(=O)Cc1nnn2c1[C@H](C)[C@H](c1ccccc1[N+](=O)[O-])OCC2` was 5.28%; that for `O=C(CSc1nnnn1-c1ccc(O)cc1)c1ccc(F)cc1` was 1.74%. The value for `O=S(=O)(c1cccs1)N1CCCc2nc(-c3ccc(Br)cc3)ccc21` was 0.45%. For `C[C@H]1CN([C@@H](C)CO)C(=O)CCCn2nncc2CO[C@@H]1CN(C)C(=O)Nc1ccc(N2CCN(C)CC2)cc1`, the inhibition is 6.23%. With `COc1ccccc1Cc1c(-c2ccc(F)cc2)nc2ccc(C)cn12`, the inhibition is -3.6%. The value for `O=C(O)Cn1cnc2c(NCc3ccccc3)ncnc21` was -0.64%; that for `COc1cccc(CNC(=O)[C@H]2CCCN2C(=O)[C@H]2CCCN2C(=O)C2CCCCC2)c1` was -4.66%. As to `CC(C)[C@H]1COCCS(=O)(=O)N1Cc1ccccc1-c1cccc2c1sc1ccccc12`, the inhibition was -8.72%. On to `COc1ccccc1C(=O)N1O[C@]23C=C[C@]14C[C@@H](O)CC[C@]4(C)C2CC[C@]1(C)[C@@H]([C@H](C)/C=C/[C@H](C)C(C)C)CC[C@H]13` (stereo not given in full), for which the inhibition was 6.77%. As to `CC(C)CNc1cccc2c1S(=O)(=O)N[C@H](C)CO2`, the inhibition was -1.48%.

`COc1ccccc1-c1ccc([C@@H]2C[C@H]3[C@H](CON3C)CN2S(=O)(=O)c2cc(Cl)cc(Cl)c2)cc1`: the inhibition was -15.3%.

As to `COc1ccc(C(CNC(=O)c2cccc(NS(=O)(=O)c3ccc(C)c(F)c3)c2)N2CCCC2)cc1` (stereo not given), the inhibition is -8.53%. Under `O=S1(=O)c2ccc(Br)cc2-n2nncc2CN1Cc1cccc(Cl)c1` stands -4.19%. For the compound `Cc1ccc(NC(=O)N2c3ccccc3SC2c2ccco2)c(C)c1` (stereo not given), the inhibition is 0.24%.

As for `COc1cccc(-c2cc(CNC(=O)[C@@H](Cc3ccccc3)NC(=O)[C@H]3O[C@@H](n4cnc(C(N)=O)n4)[C@H](O)[C@@H]3O)no2)c1`, the inhibition is 0.63%. For the compound `Cc1ccc2nc(SCC(=O)N3CC(C)OC(C)C3)nc(=O)n2c1` (stereo not given), the inhibition was 40.7% (active). On to `Cc1cc2c(nc1C)CCCN2C`, for which the inhibition was -12%.

Turning to `CN1C(=O)C(Br)(Br)CC1c1cccnc1` (stereo not given), the inhibition was 2.71%. The value for `COc1ccc(CCNC(=O)c2ccc3c(c2)NC(=O)C(N2CCOCC2)S3)cc1OC` (stereo not given) was -5.91%; that for `O=C(NCc1ccccc1)[C@@H]1CCCN1C(=O)[C@@H](NS(=O)(=O)c1ccc(F)cc1F)C1CCCCC1` was -1.92%. In the case of `COc1cccc(-c2cc(NC(C)=O)c3ncc(-c4cccc(C(C)=O)c4)n3c2)c1`, the inhibition was -0.92%. As to `CC[C@H](C)[C@H]1CNC(=O)C(=O)N1CC1CCN(CCc2ccc(OC)c(OC)c2)CC1`, the inhibition is -3.91%.

As to `O=c1[nH]c(-c2ccccc2)cn1C1CCN(Cc2ccc(-c3nc4ccc(F)cc4nc3-c3ccccc3)cc2)CC1`, the inhibition is 6.64%. With `O=C(C(=O)N1CCC(CNC(=O)c2cccnc2Cl)CC1)c1cccs1`, the inhibition is 0.64%. For the compound `Cc1cc(OC(=O)NCCc2ccc(F)cc2)ccc1F`, the inhibition is -5.01%. Under `COc1cccc(CC(=O)N2CCN(C(=O)C(=O)c3cccc(C(F)(F)F)c3)CC2)c1` stands 3.01%. Under `N#Cc1cc([N+](=O)[O-])ccc1Oc1cccc(/C=N/NC(=O)c2ccc(Cl)cc2)c1` stands 25.2% (active); under `Nc1ccn([C@@H]2O[C@H](C(=O)N[C@H]3CCCCNC3=O)[C@@H](O)[C@H]2O)c(=O)n1`, -4.12%. As to `CCCCCCCCN1C(=O)[C@@H](CC(=O)NCc2ccc(C)o2)C[C@@]2(C(=O)OC)C1=C[C@H](C(C)(C)C)O[C@@H]2C`, the inhibition was -18.4%. As to `COc1ccccc1CCn1cnc(-c2ccccc2)c1C(C)C`, the inhibition is 16.9%. For `CC(=O)C1=C(C)N(Cc2ccccc2)C(=S)NC1c1cccc(Br)c1` (stereo not given), the inhibition was -2.66%. As to `COC(=O)Cc1nnn2c1[C@H](C)[C@H](c1ccccc1Br)OCC2`, the inhibition is -9.73%. In the case of `C[C@@H](CN1C2=NC[C@@H](Cc3ccccc3)N2C[C@H]1Cc1ccc(O)cc1)NC(=O)CCC1CCCCC1`, the inhibition was -1.15%. The value for `CCCc1ccc(OCc2ccc(C(=O)N/N=C/c3cccc([N+](=O)[O-])c3)o2)c(OC)c1` was -0.67%; that for `CC(=O)Nc1cc(-c2ccc(N3CCN(C)CC3)cc2)cn2c(-c3ccc(F)cc3)cnc12` was 24.7% (active).

As for `Cc1ccc2nc(-c3ccc(CN4CCC(n5cc(-c6ccccc6)[nH]c5=O)CC4)cc3)c(-c3ccccc3)nc2c1`, the inhibition was 9.24%. The value for `O=CNc1cc(-c2ccc(C(=O)N3CCOCC3)cc2)cn2c(-c3ccc(F)cc3)cnc12` was 7.38%; that for `COC(=O)c1cc2c(c3c4ccccc4n(S(=O)(=O)c4cccc(C)c4)c13)C(=O)N(Cc1ccccc1)C2` was -7.05%; that for `CN(CCO)c1ccc(/C=N/Nc2nncc3ccccc23)cc1` was 4.89%. On to `OCCNCCOc1ccc(Cl)c(Cl)c1`, for which the inhibition was -8.06%. For the compound `COC(=O)[C@]12C[C@H](CC(=O)NCc3ccccc3)C(=O)N(CCC3=CCCCC3)C1=C[C@H](C(C)(C)C)O[C@@H]2C`, the inhibition is -6.37%. Under `COC(=O)C1=C(C)N(Cc2cccc(C(F)(F)F)c2)C(=NCc2ccccc2)NC1c1ccccc1C(F)(F)F` (stereo not given) stands 11.8%; under `CC(=O)Nc1cc(-c2ccc(N3CCN(C)CC3)cc2)cn2c(-c3cccc(C(=O)N(C)C)c3)cnc12`, 40.6% (active); under `C[C@@H]1CN([C@H](C)CO)C(=O)CCCn2cc(nn2)CO[C@H]1CN(C)C(=O)Nc1ccc(N2CCCCC2)cc1`, -5.8%. Under `O=C(NC1=CC(=O)c2ccccc2C1=O)c1ccccc1` stands 26.4% (active). On to `CC(C)[C@@H](C)/C=C/[C@@H](C)[C@H]1CC[C@@H]2[C@]1(C)CCC1[C@]23C=C[C@]2(C[C@@H](O)CC[C@]12C)N(c1ccc([N+](=O)[O-])cn1)O3` (stereo not given in full), for which the inhibition was 7.77%. Turning to `CCOC(=O)C1CSCCS(=O)(=O)N1Cc1ccc(Cl)cc1` (stereo not given), the inhibition is 1.02%. Under `N#Cc1cccc(C(=O)NCC2CCN(C(=O)C(=O)c3cc4ccccc4o3)CC2)c1` stands -11.4%. Under `C=CCN=C1NC(c2cccc(C(F)(F)F)c2)C(C(=O)OC)=C(C)N1C` (stereo not given) stands -4.81%. On to `O=C(NCc1ccccc1)[C@H]1CCCN1C(=O)[C@H]1CCCN1C(=O)N1CCOCC1`, for which the inhibition is 11.6%. The value for `COCc1[nH]nc2c1C(c1ccccc1)N(c1ccccc1)C2=O` (stereo not given) was -1.83%; that for `Cc1ccc(C)c(CN2CCC(CNC(=O)C3CCCN(c4ncnc5c4nc4n5CCCCC4)C3)CC2)c1` (stereo not given) was -4.48%; that for `CCc1c(-c2ccccc2OC)ncn1CCc1ccccc1OC` was 8.29%.

In the case of `COc1cccc(CNC(=O)[C@H]2CCCN2C(=O)[C@H]2CCCN2C(=O)c2ccc(F)cc2)c1`, the inhibition is -1.31%. The value for `COCCCNC(=O)C[C@H]1C[C@@]2(C(=O)OC)C(=C[C@H](C(C)(C)C)O[C@@H]2C)N(Cc2ccc3c(c2)OCO3)C1=O` was -0.04%; that for `COC(=O)[C@]12C[C@H](CC(=O)NCc3ccc(OC)c(OC)c3)C(=O)N(Cc3ccccc3)C1=C[C@H](C(C)C)O[C@@H]2C1CC1` was -17.1%; that for `Cc1cc(Br)cn2c(Cc3ccccc3C(F)(F)F)c(-c3ccc(C#N)cc3)nc12` was -9.38%. Under `COc1ccc(NC(=O)N(C)C[C@@H]2OCCCC[C@@H](C)Oc3ccc(NC(=O)NC4CCCCC4)cc3C(=O)N([C@H](C)CO)C[C@@H]2C)cc1` stands -0.3%; under `Cc1cc2nc3c(=O)[nH]c(=O)nc-3n(C[C@H](O)[C@H](O)[C@H](O)CO)c2cc1C`, 0.24%; under `CSc1ccc(Oc2cccc3c2S(=O)(=O)N([C@H](C)c2ccccc2)C[C@@H](COCc2ccccc2)O3)cc1C`, 0.74%. `Nc1ncnc2c1ncn2[C@@H]1O[C@H](C(=O)N[C@@H](CCc2ccccc2)C(=O)N2CCCN(Cc3cccs3)CC2)[C@@H](O)[C@H]1O`: the inhibition is -0.42%. In the case of `CCc1ccc(C2=CC(=O)CC(C)(C)C2=O)cc1`, the inhibition was -7.16%. In the case of `C[C@H](CO)N1C[C@H](C)[C@@H](CN(C)C(=O)Nc2ccccc2F)OCc2cn(nn2)CCCC1=O`, the inhibition is -10.4%. Consider `O=C(N[C@H](C(=O)N1CCC[C@H]1C(=O)NCCc1ccccc1Cl)c1ccccc1)c1ccccc1`, for which the inhibition was 8.89%.

For the compound `CCCN1C(=O)c2[nH]nc(-c3ccccc3)c2C1c1ccccc1` (stereo not given), the inhibition is 0.41%. `COC(=O)Nc1nc2ccc(C(=O)C3CC3)cc2[nH]1`: the inhibition was 3.58%. For `CN[C@H]1C[C@H]2c3[nH]c4c(-c5ccccc5)cccc4c3CCN2C(=O)[C@H]1[C@H](C)O`, the inhibition was -4.1%. For `COc1ccc(C(CNC(=O)c2cccc(S(=O)(=O)Nc3ccccc3Cl)c2)N2CCOCC2)cc1` (stereo not given), the inhibition is 26.3% (active). Consider `O=S1(=O)c2c(cccc2N2CCCC2)O[C@H](COCc2ccccc2)CN1C1CC1`, for which the inhibition is -12.9%. The value for `COC(=O)C1=C(C)N(Cc2cccc(C(F)(F)F)c2)C(=NCc2ccccc2)NC1c1ccc(Cl)cc1` (stereo not given) was 8.8%.
